PubChem BioAssay (NCATS)
Results filed as inconclusive are left out. Entries that show only a call come without a potency. Calls of active or inactive are those of the source. Calls come from the whole dose curve; as a rule, active = well fitted cell-killing curve with a large enough effect; inconclusive = small, poorly fitted or top-dose-only effect; inactive = flat fitted curve, though single readings scatter.

Assay: NCATS anti-infectives library activity on HEK293 viability as a counter-qHTS vs the C. elegans viability qHTS (AID 1745854);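 note: HEK293 cells exposed to compounds for 24 hr before the viability read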
Details: HEK293 viability counter-screen; series mostly up to 41.8 µM
In short: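 Counter-screen for cytotoxicity: HEK293, 24 hr, 37C, compounds up to 41.7 uM final (a dilution series, 1:5). Readout CellTiter-Glo luminescence, 10 min RT. Digitonin control, 83.3 uM final.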
Potency is the fitted concentration of half-maximal effect.

| Structure (SMILES) | Potency |
| --- | --- |
| O=[N+]([O-])c1ccc(S(=O)(=O)N2CCN(c3ccnc4cc(Cl)ccc34)CC2)c([N+](=O)[O-])c1 | 10 µM (active) |
| O=C(O)/C(S)=C/c1c[nH]c2ccc(F)cc12 | inactive |
| Cc1ccc(C(=O)NCCCCCC(=O)Nc2ccccc2N)cc1 | inactive |
| CC(=O)O[C@@]1(C)C[C@@H](O)[C@]2(O)C=CO[C@@H](OC3OC(CO)C(O)C(O)C3O)[C@@H]21 (stereo not given in full) | inactive |
| CN(C)c1nc2c(Br)c(Br)c(Br)c(Br)c2n1CC(=O)O | inactive |
| CS(=O)(=O)c1cc(-c2ccccc2)cc(S(=O)(=O)c2ccc(CN)s2)c1 | inactive |
| Cc1cn2nc([C@@H]3CCCCN3C(=O)c3cc(Cl)ccc3NS(C)(=O)=O)cc2nc1N1CC[C@H](N)C1 | inactive |
| COc1cc2c(c(OC)c1OC)-c1c(cc(OC)c(OC)c1OC)CC(C)C(C)C2 (stereo not given) | inactive |
| O=c1cc(-c2ccc(O)cc2)oc2cc(O)c(O)c(O)c12 | inactive |
| Cc1ccc(N)cc1C(=O)N[C@H](C)c1cccc2ccccc12 | inactive |
| O=C(O)[C@H]1O[C@@H](Oc2cc3oc(-c4ccc(O)cc4)cc(=O)c3c(O)c2O)[C@H](O)[C@@H](O)[C@@H]1O | inactive |
| CC(=O)Nc1ccc(C)c(C(=O)N[C@H](C)c2cccc3ccccc23)c1 | inactive |
| COc1ccc(-c2oc3cc(O)cc(O)c3c(=O)c2O)cc1 | inactive |
| O=C(O)[C@H]1O[C@@H](Oc2cc3oc(-c4ccccc4)cc(=O)c3c(O)c2O)[C@H](O)[C@@H](O)[C@@H]1O | inactive |
| O=C(NCc1c(F)cc(F)cc1F)c1cn2c(c(O)c1=O)C(=O)N1C3CCC(C3)OC1C2 (stereo not given) | inactive |
| CC(C)(C)OC(=O)N[C@H]1CCCCC/C=C\[C@@H]2C[C@@]2(C(=O)NS(=O)(=O)C2CC2)NC(=O)[C@@H]2C[C@@H](OC(=O)N3Cc4cccc(F)c4C3)CN2C1=O | inactive |
| CCNC(=O)c1cc2c(-c3cc(C(C)(C)O)ccc3Oc3c(C)cc(F)cc3C)cn(C)c(=O)c2[nH]1 | inactive |
| CC(=O)N[C@@H](CC(=O)O)C(=O)N[C@@H](CCC(=O)O)C(=O)N[C@H](C(=O)N[C@H](C=O)CC(=O)O)C(C)C | inactive |

| Structure (SMILES) | Potency |
| --- | --- |
| CCOC(=O)c1c(C)sc(-c2c(-c3ccc(OC)c(F)c3)[nH]c3c2c(=O)[nH]c(=O)n3C)c1O | inactive |
| O=C(O)c1cc(-c2ccc(/C=C3\SC(=S)N(Cc4ccccc4)C3=O)o2)ccc1Cl | inactive |
| Cc1cn([C@H]2O[C@@H](CO)[C@H](O)[C@H]2F)c(=O)[nH]c1=O | inactive |
| CNC(=O)[C@@H](NC(=O)[C@H](CCCc1ccccc1)[C@H](C)N(O)C=O)C(C)(C)C | inactive |
| C=CC(=O)N1C/C(=C\c2ccc([N+](=O)[O-])cc2)C(=O)/C(=C/c2ccc([N+](=O)[O-])cc2)C1 | 1.41 µM (active) |
| Cc1cnc(C(=O)N[C@H]2CCCCC/C=C\[C@@H]3C[C@@]3(C(=O)NS(=O)(=O)C3CC3)NC(=O)[C@@H]3C[C@@H](Oc4nc5ccccc5c5ccccc45)CN3C2=O)cn1 | inactive |
| C=C1CCC2C(C)(CO)C(O)CCC2(C)C1C/C=C1\C=COC1=O (stereo not given) | inactive |
| COc1ccc(C2C(C#N)=C(N)OC3=C2C(=O)CC(c2cccc4ccccc24)C3)cc1 (stereo not given) | inactive |
| S=C(S)O[C@H]1C[C@H]2C[C@@H]1[C@@H]1CCC[C@H]21 | inactive |
| C[C@@H]1O[C@@H](O[C@@H]2[C@@H](O)[C@H](OCCc3ccc(O)c(O)c3)O[C@H](CO)[C@H]2OC(=O)/C=C/c2ccc(O)c(O)c2)[C@H](O)[C@H](O)[C@H]1O | inactive |
| CC(=O)OC(C)(C)CCC(=O)[C@](C)(O)C1[C@H](O)C[C@@]2(C)C3CC=C4C(C[C@H](O)[C@@H](O)C4(C)C)[C@]3(C)C(=O)C[C@]12C (stereo not given in full) | inactive |
| Nc1cc(F)ccc1NC(=O)/C=C/c1cnn(C/C=C/c2ccccc2)c1 | inactive |
| O=C(Cc1ccccc1)Nc1nnc(NC2CCN(c3nnc(NC(=O)Cc4ccccc4)s3)CC2)s1 | inactive |
| COc1ccc2cc1Oc1ccc(cc1)C[C@H]1c3cc(c(OC)cc3CCN1C)Oc1c(O)c(OC)cc3c1[C@H](C2)N(C)CC3 | inactive |
| CC(=O)N1CCC(C(=O)N(CCCN2CCC(Cc3ccc(C(N)=O)cc3)CC2)c2ccc(C)c(Cl)c2)CC1 | inactive |
| Cc1nc(N(C)C(=O)Cc2ccc(-c3ccccn3)cc2)sc1S(N)(=O)=O | inactive |
| Cc1ccc(-c2ccc3c(c2)C=C(C(=O)Nc2ccc(C[N+](C)(C)C4CCOCC4)cc2)CCC3)cc1 | inactive |
